# The full list was thinned out, with hits kept by preference.
# Algae TAG accum = algal TAG accumulation induction. Chlamydomonas reinhardtii TAG, Nile Red fluorescence, 72 h. calls only at 10 µM (by protocol). 0.84% of 44,000 active; call rule not given here;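 also: hits raise Nile Red signal meaning more stored TAG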
# Calls only; . = inactive; + = active, no number.
SMILES,Algae TAG accum
COc1ccc(/C=C/c2nc(O)c([N+](=O)[O-])c(=O)[nH]2)cc1,.
CCN1C(=O)CC(N2CCN(c3ccc(Cl)cc3)CC2)C1=O (stereo not drawn),.
Cc1cc(Cl)c(OCCOCCn2ccnc2)c(Br)c1,.
C=CCc1cccc(OC)c1OCCCN1CCN(C)CC1,.
C=CCn1c(CC)nc2ccccc21,.
CCc1ccccc1NC(=O)CSc1ccc(C)cc1,.
Cc1cc(C)c(NC(=O)COc2ccccc2C)c(Cl)c1,.
CC1CCc2c(sc(NC(=O)c3ccccc3[N+](=O)[O-])c2C(N)=O)C1 (stereo not drawn),.
CC(=O)Nc1ccc(N2C(=O)CC(N3CCN(c4ccc([N+](=O)[O-])cc4)CC3)C2=O)cc1 (stereo not drawn),.
C=CCc1cc(OC)ccc1OCCOCCn1ccnc1,+
CCc1ccc(/C=C(/C#N)c2nc3ccccc3[nH]2)cc1,.
Brc1ccc(CN2CCC(N3CCCCCC3)CC2)cc1,.
CCc1ccc(CN2CCC(N3CCN(c4ccccc4OC)CC3)CC2)cc1,.
c1cc2c(cc1CNC1CCCCC1)OCO2,.
O=C(Nc1ccccc1C(=O)NCc1ccccc1)c1ccc([N+](=O)[O-])cc1,+
CCN(CC(O)COc1ccc(Br)cc1)C1CCCCC1 (stereo not drawn),+
c1coc(CN2CCN(C3CC4CCC3C4)CC2)c1 (stereo not drawn),.
O=C(Nc1cccc(F)c1)[C@@H]1C[C@@H]1c1ccccc1,.
COc1cc(CNC2CCC(C)C2)cc(OC)c1 (stereo not drawn),.
Cc1cc(Cl)c(OCCn2ccnc2)c(Br)c1,+
Cc1cc(NC(=O)COc2ccc([N+](=O)[O-])cc2)ccc1NC(=O)c1cc2ccccc2o1,.
CCN1CCN(C2CCC(c3ccccc3)CC2)CC1 (stereo not drawn),+
C=CCc1cc(OC)ccc1OCCn1ccnc1,.
Nc1ccc(Sc2nc3ccccc3[nH]2)c(Cl)c1,.
Clc1ccc(OCCOCCN2CCOCC2)c(Br)c1,+
SMILES,Algae TAG accum
Cc1ccc(N2CC(C(=O)NN)CC2=O)cc1 (stereo not drawn),.
N#CC(=CNc1ccccc1Cl)c1nc(-c2cccc([N+](=O)[O-])c2)cs1,.
COc1cccc(CN2CCN(C(=O)c3cc(OC)c(OC)c(OC)c3)CC2)c1OC,+
Cc1cc(Cl)cc(C)c1OCCn1ccnc1,+
Cc1ccc(C(=O)Nc2ccc3oc(-c4ccncc4)nc3c2)cc1C,+
CC(C)NC(=O)c1ccccc1NC(=O)c1ccccc1,.
C/C(=C\c1ccccc1)CN(C)CCN(C)C,+
CN1CCCN(Cc2ccc(-c3ccccc3[N+](=O)[O-])o2)CC1,.
COc1ccc(CNC(=O)CCc2ccccc2)cc1OC,.
CCN(CC)c1ccc(CN2CCSCC2)cc1,.
CC1CC(=O)C2=C(C1)OC(N)=C(C#N)C2c1ccc(F)cc1 (stereo not drawn),.
Cc1cc(N2CCOCC2)nc(NCc2ccccc2)n1,.
O=C(Nc1ccccc1C(=O)Nc1ccccc1Cl)c1ccncc1,+
COc1ccc(OCCCC(=O)Nc2c(C)cc(C)cc2Cl)cc1,.
c1coc(CN2CCN(C3CCCCC3)CC2)c1,+
CCN(Cc1ccccc1)C(=O)C1CCN(CC2CC=CCC2)CC1 (stereo not drawn),.
CC(C)C(NS(=O)(=O)c1cccs1)C(C)C,+
COc1cc(CN2CCN(C/C=C/c3ccccc3)CC2)cc(OC)c1OC,.
O=C(C(Cc1ccccc1)N1C(=O)c2ccccc2C1=O)N1CCN(c2ccc(F)cc2)CC1 (stereo not drawn),.
O=C(Nc1ccccc1Cl)c1cccc(Cl)c1Cl,.
CS(=O)(=O)N1CCN(C2C3CC4CC(C3)CC2C4)CC1 (stereo not drawn),+
O=C(Nc1ccc(NC(=O)c2ccc([N+](=O)[O-])cc2Cl)cc1)c1cccs1,.
Cc1ccccc1NC(=O)c1ccc(Br)cc1,.
O=C(O)C1C2C=CC(O2)C1C(=O)Nc1ccccc1F (stereo not drawn),+
O=C(/C=C/c1ccco1)c1ccc(NC(=O)c2ccco2)cc1,.
SMILES,Algae TAG accum
CCc1ccc(CN(C)C2CCN(C)CC2)cc1,+
c1cc2c(cc1CN1CCCCC1)OCO2,.
COc1cc(C)nc(NCc2ccccc2)n1,+
Cc1ccc(C(=O)Nc2sc3c(c2C(N)=O)CCC(C)C3)o1 (stereo not drawn),.
COc1cc(-c2nnc(COc3ccc(Cl)cc3Cl)o2)cc(OC)c1OC,.
COc1ccc(C(=O)Nc2sc3c(c2C(N)=O)CCC(C)C3)c(OC)c1 (stereo not drawn),+
c1csc(CN2CCCCCC2)c1,.
O=C(CSc1nnc(-c2ccncc2)n1Cc1ccccc1)c1ccc(Br)cc1,.
C=CCc1cc(OC)ccc1OCCCCn1ccnc1,.
Clc1ccc(OCCN2CCOCC2)c(Br)c1,.
Cc1c(C(=O)Nc2nc(-c3ccc(Br)cc3)cs2)cccc1[N+](=O)[O-],.
COc1cc(C(=O)Nc2ccc(Cl)cc2F)cc(OC)c1OC,.
Cc1cc(N)ccc1NC(=O)c1ccco1,.
COc1cccc(CN2CCCN(C)CC2)c1,.
O=[N+]([O-])c1ccc(N2CCCC2)cc1SCCO,.
O=C(Nc1ccccc1C(=O)NCCCCO)c1ccc(Br)cc1,.
O=C(Nc1ccc(Cl)cc1Cl)c1ccccc1,.
COc1ccc(CNCc2ccc(C)cc2C)c(OC)c1,.
COc1ccc(OC)c(NC(=O)c2cccc(I)c2)c1,.
Cc1ccc(-c2nnn(CC(=O)NC(C)(C)C)n2)cc1,.
Cc1ccc(Cl)cc1NC(=O)C1C2C=CC(O2)C1C(=O)O (stereo not drawn),.
CCOc1ccc(N(CC(=O)Nc2cccnc2)S(=O)(=O)c2ccc(OC)c(OC)c2)cc1,.
Clc1ccc(CN2CCCCCCC2)cc1,.
Cc1ccc(C(=O)N2CCc3ccccc3C2)c(Cl)c1,.
CC(C)(Oc1ccc(Cl)cc1)C(=O)N1CCN(c2cccc(Cl)c2)CC1,.
SMILES,Algae TAG accum
COc1cc(C)c(CN2CCN(Cc3ccc4c(c3)OCO4)CC2)cc1C,+
CC(C)SCCCOc1ccccc1F,.
Cc1c(Cl)cccc1NC(=O)[C@@H]1C[C@@H]1c1ccccc1,.
CN1CCC(N(C)Cc2cccs2)CC1,.
Cc1cc(NCc2ccccc2)nc(-c2ccccc2O)n1,.
COc1ccc(CN2CCN(c3ccccc3Cl)CC2)c(OC)c1OC,.
COc1ccc(OC)c(-c2cc(C(=O)Nc3nnc(C4CC4)s3)c3ccccc3n2)c1,.
COc1cc(N2CCN(S(=O)(=O)c3ccccc3)CC2)ccc1[N+](=O)[O-],.
COc1ccc(NC(=O)Cc2ccc(F)cc2)c([N+](=O)[O-])c1,.
N#CC(=CNc1ccc(S(N)(=O)=O)cc1)c1nc(-c2ccc3c(c2)OCO3)cs1,.
Cc1c(NC(=O)Cc2ccccc2)cccc1-c1nc2cc(Cl)ccc2o1,.
CC(NCC(O)COc1ccc(Br)cc1)c1ccccc1 (stereo not drawn),.
CCN(C(=O)c1cccc(C)c1)c1ccccc1,.
Brc1ccc(CN2CCN(c3ccccn3)CC2)cc1,.
CC1CCCC(C)N1S(=O)(=O)c1ccc(I)cc1 (stereo not drawn),.
Cc1cc(C)cc(NS(=O)(=O)c2cccs2)c1,.
COCCNC(=O)c1c(NC(=O)COc2ccccc2OC)sc2c1CCCC2,.
CCC(=O)c1ccc(N2CCN(C(C)=O)CC2)c(F)c1,.
COc1ccc(CN2CCN(Cc3ccccc3)CC2)c(OC)c1OC,+
COc1ccc(CNC2CCCC2)cc1OC,.
COc1cc(/C=C(\C#N)c2nn(CCO)c(N)c2C#N)ccc1OCc1ccc(C)cc1,.
CCN1CCN(Cc2ccc(N(CC)CC)cc2)CC1,+
